# Measurements as given in PubChem BioAssay (EPA / NIEHS).
# Inconclusive results are not listed. Activity calls are given as the source filed them. The calls were made as follows: active = hit-call score of the fitted dose curve at least 0.9, where 1 is the maximum; inconclusive = response in the unintended direction; inactive = score below 0.9.
# Experiment: ATG_M_06_TRANS: Attagene TRANS-FACTORIAL HepG2 Assay for M06 Transcription Factor (Internal Marker) (AID 2282983)
# Conditions: HepG2 Attagene TRANS M06 internal marker reporter
# Method: ATG_TRANS is a cell-based, multiplexed-readout assay that uses HepG2, a human liver cell line, with measurements taken at 24 hours after chemical dosing in a 24-well plate.ATG_M_06_TRANS is one of 30 assay component(s) measured or calculated from the ATG_TRANS assay. It is designed to make measurements of mRNA induction, a form of inducible reporter, as detected with fluorescence intensity signals by Reverse transcription polymerase chain reaction (RT-PCR) and Capillary electrophoresis technology.Data from the assay component ATG_M_06_TRANS was analyzed into 1 assay endpoint. This assay endpoint, ATG_M_06_TRANS, was analyzed in the positive analysis fitting direction relative to DMSO as the negative control and baseline of activity. Using a type of inducible reporter, measures of mRNA for gain-of-signal activity can be used to understand the background control at the transcription factor-level as they relate to the gene . Furthermore, this assay endpoint can be referred to as a secondary readout, because this assay has produced multiple assay endpoints where this one serves a background control function. To generalize the intended target to other relatable targets, this assay endpoint is annotated to the background measurement intended target family, where the subfamily is internal marker.
# Human liver HepG2 cells are transiently transfected with multiple reporter transcription units (MRTUs) in 6-well plates using FuGene 6 reagent (Roche; 3 ml FuGene/1 mg DNA). The MRTU constructs are regulated by a cis-regulating element (promoter). […] A major difference between the CIS and TRANS system is that in CIS activities of endogenous TFs are measured, whereas the TRANS assay evaluates changes in activities of exogenous, chimeric NR-Gal4 proteins. […] At the end of 24 hour incubation, total RNA was isolated using TriZol reagent (Invitrogen). The isolated RNA is then reverse-transcribed using oligo(dT) primer and Mo-MLV reverse transcriptase (Invitrogen) with DNAse I (Ambion) treatment for 30 min. The one-tenth of the produced cDNA was amplified by PCR using Taq DNA polymerase (Invitrogen) and two reporter sequence-specific primers. The PCR products were fluorescently labeled by primer extension with 6-arboxyfluorescein (6-FAM) 5'-labeled reporter sequence-specific primer (2 min at 95 C, 20 s at 68 C and 10 min at 72 C) and these products were digested with 5U of HpaI (New England Biolabs) for 2h at 37 C. The fragments were purified using Qiaquick PCR columns (Qiagen), analyzed on an ABI 3130xL genetic analyzer (Applied Biosystems) with peak positions identified by using a set of X-rhodamine (ROX)-labeled MapMarker1000 molecular weight standards (BioVentures). The raw capillary electrophoresis data was processed using Attagraph software (Attagene).
row,SMILES,outcome
1,CC1(C)CC(=O)CC(C)(C)N1,inactive
2,CCCCCCCOC(C)=O,inactive
3,OCCN1CCOCC1,inactive
4,Cc1cccc(C)c1,inactive
5,CNC(=C[N+](=O)[O-])NCCSCc1ccc(CN(C)C)o1,inactive
6,CCCCCC#CC(=O)OC,inactive
7,CC(C)(C)c1cccc(O)c1,inactive
8,NC(=O)c1c(Cl)cccc1Cl,inactive
9,CCCO[Si](OCCC)(OCCC)OCCC,inactive
10,C#C[C@]1(O)CC[C@H]2[C@@H]3CCc4cc(O)ccc4[C@H]3CC[C@@]21C,inactive
11,Cc1cccc(O)c1,inactive
12,c1ccc2c(c1)-c1ccc3ccc4cccc5cc-2c1c3c45,inactive
13,CC1=CC[C@@H](C(C)(C)O)CC1,inactive
14,O=C(O)c1ccc(C(=O)O)c(C(=O)O)c1,inactive
15,CCCCN(CCO)CCO,inactive
16,Cc1ccccc1S,inactive
17,CCCCCCCC1CCCC1=O (stereo not given),inactive
18,CC/C=C\CCOC(C)OCC (stereo not given),inactive
19,CCCCCCOC(C)=O,inactive
20,CC(C)C(=O)c1ccccc1,inactive

row,SMILES,outcome
1,CCCCC1CCCCC(=O)O1 (stereo not given),inactive
2,ClCCOCCOCCCl,inactive
3,NC(=O)NC(N)=O,inactive
4,CCCCCCCCCCCCOCCOS(=O)(=O)O,inactive
5,C1COCO1,inactive
6,CCC(=O)OC/C=C(\C)CCC=C(C)C,inactive
7,O=C(c1ccc(OCCN2CCCCC2)cc1)c1c(-c2ccc(O)cc2)sc2cc(O)ccc12,inactive
8,Cc1cc(N)n(-c2ccccc2)n1,inactive
9,O=S(=O)(O)CCCN1CCOCC1,inactive
10,CCOC(=O)COC(=O)c1ccccc1C(=O)OCC,inactive
11,NS(=O)(=O)c1cc(C(=O)O)c(NCc2ccco2)cc1Cl,inactive
12,OCCCO,inactive
13,CCC(C)(CCCC(C)C)OC(C)=O (stereo not given),inactive
14,CCCCC/C=C\C=C\C(=O)OCC,inactive
15,CC(=O)c1ccc(C)cc1,inactive
16,O=C1CCC(=O)N1,inactive
17,CC(=O)CC(=O)N(C)C,inactive
18,CC1=CC(C)C(C=O)C(C)C1 (stereo not given) (tested in a mixture with another compound),inactive
19,C=CCCCCCCCCC(=O)OCC,inactive
20,COc1ccc(OC)cc1,inactive
